For five compounds, composite z-score and z-score results are on record in PubChem BioAssay.

Assay [1] can be described thus: compounds binding Alexa647 anti-His antibody – biochemical, small-molecule microarray, 635 nm fluorescence, artefact control for SMM control protein annotation, primary screen (AID 1128).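 Also: score merges feature fluorescence with signal-to-noise for each printed compound spot.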 The conditions noted are these: higher = more signal.
The test system of assay [2] is Human papillomavirus type 1a E7 protein (residues 1-88). In words: HPV1a E7 small-molecule binders, primary screen, biochemical, small-molecule microarray, residues 1-88, 635 nm (AID 1129). The conditions noted are these: small-molecule microarray binding, fluorescence 635 nm; higher = more signal.
Assay [3] deals with Focal adhesion kinase 1 (Homo sapiens) (UniProt Q05397). Briefly: PTK2 protein binding on printed compound slides – biochemical, small-molecule microarray, 635/667 nm fluorescence, BSA, DTT, primary screen (AID 1130).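 Also: composite of spot emission at 667 nm and signal to noise over triplicate slides.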 The conditions noted are these: 635 nm fluorescence, higher = more signal.
Assay [4] deals with Fibrinogen (Alexa647-labelled). Briefly: Alexa647-fibrinogen binding to printed small molecules – biochemical, small-molecule microarray, 635/667 nm fluorescence, artefact control for SMM control-protein annotation, profiling panel (AID 1131).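 Also: z-score merges 667 nm fluorescence with per-spot signal-to-noise over triplicate slides.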 The conditions noted are these: fibrinogen-A647 binding fluorescence, higher = more signal.
Assay [5] concerns the target Follistatin (Homo sapiens) (UniProt P19883). In words: FST protein binding to printed compounds – biochemical, small-molecule microarray, 635/667 nm fluorescence, primary screen (AID 1132). The following applies: 635 nm fluorescence, higher = more signal.
Assay [6] addresses Fibroblast growth factor 2 (Homo sapiens) (UniProt P09038). In words: basic fibroblast growth factor binding to printed compounds – biochemical, small-molecule microarray, 635/667 nm fluorescence, primary screen (AID 1133). The following applies: FGF2, fluorescence 635/667, higher = more signal.
Assay [7] in a line: JC-1 mitochondrial potential readout, lung cancer cells – cell-based, A549, JC-1 fluorescence, basal, 24 h, 100 nL, profiling panel (AID 1138).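 Also: A549 lung adenocarcinoma cells under basal conditions with no added stimulus; test concentration not given here.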 The following applies: higher = more signal.
Assay [8] concerns Lefty1. Briefly: Lefty1 protein binding to printed compounds – biochemical, small-molecule microarray, 635/667 nm fluorescence, primary screen (AID 1139). The following applies: fluorescence 635/667, higher = more signal.
For assay [9], the system named is wheat germ agglutinin (Triticum aestivum), Alexa647-labelled. Briefly: Alexa647-WGA lectin binding to printed small molecules – biochemical, small-molecule microarray, 635/667 nm fluorescence, artefact control for SMM control-protein annotation, profiling panel (AID 1140).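 Also: score merges 667 nm feature emission with signal to noise over triplicate slides.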 The following applies: WGA-A647 binding, 635 nm fluorescence, higher = more signal.
For assay [10], the target named is Luciferin 4-monooxygenase (Photinus pyralis) (UniProt P08659). In words: inhibition of purified Photinus pyralis luciferase – biochemical, luminescence, purified enzyme, 2006 set, primary screen (AID 1141).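 Also: cell-free assay with purified firefly luciferase at 100 ng per well in PBS; test concentration not given here.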 The conditions noted are these: purified firefly luciferase, SteadyGlo luminescence, 30 min; higher = more signal, called active from +8 up or from −8 down.
Assay [11] concerns Wnt5a (protein binding on small-molecule microarray). Briefly: small molecules binding Wnt5a protein – biophysical, small-molecule microarray, 635/667 nm fluorescence, primary screen (AID 1142).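 Also: fluorescence read at 667 nm with signal to noise per printed feature.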 The conditions noted are these: 635 nm fluorescence, higher = more signal.
A short description of assay [12]: ATP-based viability of Huh7 replicon cells – cell-based, CellTiter-Glo luminescence, basal, 48 h, cytotoxicity control for HCV replication inhibitor project, primary screen (AID 1143).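 Also: Huh7 hepatoma cells carrying a hepatitis C replication reporter with no stimulus; test concentration not given here.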 The following applies: higher = more signal, called active from +8 up or from −8 down. A general note: A replicon is a self-replicating genome or part of one, used to study replication in cells.

Assay [13] in a line: Pseudomonas biofilm growth suppression – PAO1 strain, BacTiter-Glo luminescence, LB-PBS, primary screen (AID 1144). The following applies: P. aeruginosa PAO1 biofilm, 12 h, higher = more signal.
A short description of assay [14]: basal CRE-LacZ reporter activity in PC12 – cell-based, unstimulated, primary screen (AID 1145). The following applies: no forskolin, luminescence, 4.5 h, higher = more signal, called active from +8 up or from −8 down.
A short description of assay [15]: forskolin-driven CRE-LacZ activity in PC12 – cell-based, CRE-LacZ reporter, forskolin-stimulated, primary screen (AID 1146).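 Also: PC12 cells with 6xCRE LacZ reporter stimulated by forskolin 10 µM; beta-galactosidase reporter signal reflecting CREB driven transcription.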 The conditions noted are these: luminescence, 4.5 h, higher = more signal, called active from +8 up or from −8 down.
Assay [16] concerns the target Streptavidin (Streptomyces avidinii) (UniProt P22629). Briefly: compounds binding control protein streptavidin – biophysical, small-molecule microarray, 635/667 nm fluorescence, artefact control for SMM compound annotation, primary screen (AID 1147).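 Also: signal reflects streptavidin binding to arrayed compounds as a control protein.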 The conditions noted are these: higher = more signal.
A short description of assay [17]: probe aInhba binding on compound microarray – biochemical, small-molecule microarray, 635/667 nm fluorescence, primary screen (AID 1148).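 Also: score merges 667nm spot fluorescence with signal-to-noise for antibody binding to printed compounds.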 The following applies: higher = more signal.
Assay [18] addresses Torsin-1A (Homo sapiens) (UniProt O14656). Briefly: TOR1A wild-type binding on microarray – cell lysate, small-molecule microarray, lysate, 635/667 nm, primary screen (AID 1149). The conditions noted are these: COS7 hTOR1A-WT lysate, 635 nm fluorescence, higher = more signal.
For assay [19] the target is unchanged. Briefly: torsin A mutant lysate binding on microarrays – cell lysate, small-molecule microarray, COS7 lysate, 635/667 nm fluorescence, primary screen (AID 1150).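 Also: score pools 667 nm emission and signal to noise measuring lysate protein binding.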 The following applies: COS7 hTOR1A mutant lysate, 635 nm fluorescence, higher = more signal.
In assay [20] the test system is Sonic hedgehog protein (Shh). Briefly: Sonic hedgehog microarray binding compounds – biochemical, small-molecule microarray, 635/667 nm fluorescence, primary screen (AID 1151).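 Also: Shh protein binding to compounds spotted on small-molecule microarray slides; score combines spot fluorescence intensity with signal-to-noise across triplicate slides.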 The following applies: 635 nm fluorescence, higher = more signal.

Activity calls are given as the source filed them. Unless noted, no rule for the calls is given here.

Chain of Follistatin (Homo sapiens) (P19883 whole entry, looked up): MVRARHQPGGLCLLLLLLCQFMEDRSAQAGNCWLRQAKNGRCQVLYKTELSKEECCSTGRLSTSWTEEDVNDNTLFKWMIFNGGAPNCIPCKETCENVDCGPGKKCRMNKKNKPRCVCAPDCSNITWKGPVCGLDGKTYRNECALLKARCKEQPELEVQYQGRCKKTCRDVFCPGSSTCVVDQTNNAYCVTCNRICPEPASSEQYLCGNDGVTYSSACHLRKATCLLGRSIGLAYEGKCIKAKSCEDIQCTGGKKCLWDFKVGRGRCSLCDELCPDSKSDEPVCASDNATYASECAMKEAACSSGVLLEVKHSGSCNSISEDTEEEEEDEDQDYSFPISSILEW
Chain of Focal adhesion kinase 1 (Homo sapiens) (Q05397 whole entry, looked up): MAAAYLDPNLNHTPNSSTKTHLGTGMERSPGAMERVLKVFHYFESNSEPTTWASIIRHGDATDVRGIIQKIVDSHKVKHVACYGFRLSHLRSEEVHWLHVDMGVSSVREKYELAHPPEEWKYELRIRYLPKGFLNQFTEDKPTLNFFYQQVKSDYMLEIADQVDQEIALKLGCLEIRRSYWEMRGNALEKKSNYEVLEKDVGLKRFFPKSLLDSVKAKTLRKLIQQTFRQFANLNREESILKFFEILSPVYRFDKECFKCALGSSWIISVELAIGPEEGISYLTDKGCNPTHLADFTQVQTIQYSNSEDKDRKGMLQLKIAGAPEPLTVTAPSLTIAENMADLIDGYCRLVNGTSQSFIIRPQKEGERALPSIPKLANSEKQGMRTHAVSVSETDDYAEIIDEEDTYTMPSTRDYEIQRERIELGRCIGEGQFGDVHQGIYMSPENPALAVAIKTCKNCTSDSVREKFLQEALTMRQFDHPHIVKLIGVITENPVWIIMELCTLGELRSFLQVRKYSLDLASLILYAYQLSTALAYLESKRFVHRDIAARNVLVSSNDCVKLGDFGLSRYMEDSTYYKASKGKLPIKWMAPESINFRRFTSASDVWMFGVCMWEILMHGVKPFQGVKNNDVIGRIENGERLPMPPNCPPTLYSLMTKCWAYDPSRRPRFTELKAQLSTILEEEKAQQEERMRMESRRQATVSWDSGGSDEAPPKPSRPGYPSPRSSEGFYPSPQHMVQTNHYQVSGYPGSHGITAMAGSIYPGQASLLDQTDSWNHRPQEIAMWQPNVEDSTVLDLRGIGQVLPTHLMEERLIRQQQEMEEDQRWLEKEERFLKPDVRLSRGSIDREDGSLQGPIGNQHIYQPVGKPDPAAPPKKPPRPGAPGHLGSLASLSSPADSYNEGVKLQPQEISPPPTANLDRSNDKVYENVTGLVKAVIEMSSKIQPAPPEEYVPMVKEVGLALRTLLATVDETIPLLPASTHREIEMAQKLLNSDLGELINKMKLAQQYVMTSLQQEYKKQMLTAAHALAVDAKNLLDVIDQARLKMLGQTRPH
Chain of Fibroblast growth factor 2 (Homo sapiens) (P09038 whole entry, looked up): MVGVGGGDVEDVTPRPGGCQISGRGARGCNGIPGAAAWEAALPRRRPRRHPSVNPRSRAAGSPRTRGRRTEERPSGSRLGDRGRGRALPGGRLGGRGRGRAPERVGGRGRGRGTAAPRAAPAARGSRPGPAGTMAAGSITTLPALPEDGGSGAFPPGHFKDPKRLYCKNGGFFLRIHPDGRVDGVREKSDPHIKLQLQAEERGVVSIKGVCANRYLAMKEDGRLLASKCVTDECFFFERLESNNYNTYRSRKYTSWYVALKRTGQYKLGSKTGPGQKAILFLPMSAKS
Chain of Torsin-1A (Homo sapiens) (O14656 whole entry, looked up): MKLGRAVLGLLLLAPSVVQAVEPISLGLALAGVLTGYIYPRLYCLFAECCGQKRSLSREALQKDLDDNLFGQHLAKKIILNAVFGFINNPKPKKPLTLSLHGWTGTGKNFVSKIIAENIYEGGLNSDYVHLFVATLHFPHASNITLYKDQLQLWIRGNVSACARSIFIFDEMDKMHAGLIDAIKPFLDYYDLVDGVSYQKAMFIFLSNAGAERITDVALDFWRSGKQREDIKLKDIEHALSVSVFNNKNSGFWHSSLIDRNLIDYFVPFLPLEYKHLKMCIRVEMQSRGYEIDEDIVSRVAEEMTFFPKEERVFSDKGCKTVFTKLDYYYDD
Chain of Streptavidin (Streptomyces avidinii) (P22629 whole entry, looked up): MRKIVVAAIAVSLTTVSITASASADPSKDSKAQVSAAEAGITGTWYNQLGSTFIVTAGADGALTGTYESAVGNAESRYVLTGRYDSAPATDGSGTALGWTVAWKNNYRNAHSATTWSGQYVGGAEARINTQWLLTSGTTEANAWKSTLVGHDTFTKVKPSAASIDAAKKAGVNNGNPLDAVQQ
Chain of Luciferin 4-monooxygenase (Photinus pyralis) (P08659 whole entry, looked up): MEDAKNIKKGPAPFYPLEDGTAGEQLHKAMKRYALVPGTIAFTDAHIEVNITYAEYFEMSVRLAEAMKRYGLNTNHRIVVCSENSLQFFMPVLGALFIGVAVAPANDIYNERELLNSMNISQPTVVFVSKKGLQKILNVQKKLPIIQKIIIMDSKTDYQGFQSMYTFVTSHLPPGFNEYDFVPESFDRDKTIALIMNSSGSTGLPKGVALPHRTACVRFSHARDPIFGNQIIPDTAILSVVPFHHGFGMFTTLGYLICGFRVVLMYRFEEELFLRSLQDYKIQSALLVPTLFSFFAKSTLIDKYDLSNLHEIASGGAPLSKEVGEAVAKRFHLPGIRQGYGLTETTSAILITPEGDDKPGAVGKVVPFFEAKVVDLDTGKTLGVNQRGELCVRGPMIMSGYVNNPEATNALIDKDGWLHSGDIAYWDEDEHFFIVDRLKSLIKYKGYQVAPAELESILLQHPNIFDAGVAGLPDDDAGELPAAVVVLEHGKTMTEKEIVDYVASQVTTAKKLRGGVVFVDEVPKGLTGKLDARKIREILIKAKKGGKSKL

Consider `[N-]=[N+]=Nc1ccccc1[C@@H]1OC(c2ccc(OCCCO)cc2)=N[C@]1(CCS(=O)(=O)c1ccccc1)C(N)=O`, for which the composite z-score in [1] was 0.712; in [2], 1.23; in [3] it was 0.203; in assay [4], 1.02; in [5], 1.28; in assay [6], 0.423. The composite z-score in [8] was -0.411; in assay [9] it was 0.881; in assay [11] it was 0.903; in assay [16], 2.03; in [17] it was 0.207; in [18], 0.641. Besides, the composite z-score in [19] was 0.91; in assay [20], -0.398. Further, the z-score was -0.995 in assay [7]; -13.5 (active) in assay [10]; -1.12 (inactive) in assay [12]; 0.378 (inactive) in assay [13]; 0.218 (inactive) in assay [14]; -1.09 (inactive) in [15].

With `COc1ccccc1CN1C(=O)c2ccccc2[C@@H](C(=O)NC2CC2)[C@@H]1c1ccc(CO)cc1`, the composite z-score in [1] was determined as 2.77; in assay [2], 1.23; in [3], 0.344; in assay [4], 0.725; in [5] it was 1.42; in assay [6] it was 1.66. In addition, the composite z-score in [8] was 1.5; in assay [9], 0.85; in assay [11], 0.845; in assay [16] it was 0.53; in assay [17], 0.297; in assay [18] it was 0.848. The results for the composite z-score in [19] and in [20] were 0.385 and 1.8, respectively. Further, the z-score in [7] was 1.76; in assay [10], -0.659 (inactive); in assay [12], -0.132 (inactive); in [13], 0.217 (inactive); in assay [14], -0.709 (inactive); in [15], -1.03 (inactive).

`C=CCNC(=O)[C@H]1[C@@H]2C(=O)O[C@@H](c3ccccc3)[C@@H](c3ccccc3)N2[C@@H](c2ccccc2OCCO)[C@]12C(=O)Nc1ccc(C#CCC(C(=O)OC)C(=O)OC)cc12`: the composite z-score in assay [1] came to 1.46; in assay [2] it was 1.26; in [3] it was 0.412; in [4], 0.931; in assay [5], 1.35; in [6], 1.27. Further, the composite z-score in assay [8] turned out to be 1.25; in assay [9], 1.28; in assay [11] it was 0.761; in [16], 0.999; in assay [17], 0.277; in [18], 0.954. Also, the composite z-score in [19] came out at 1.06; in assay [20], 1.84. Moreover, the z-score was 0.627 in assay [7]; 0.62 (inactive) in [10]; -3.8 (inactive) in assay [12]; 0.608 (inactive) in [13]; -0.0784 (inactive) in assay [14]; 0.876 (inactive) in assay [15].

As to `CCC[C@@H]1C[C@@]1(CCC)[C@@H](NS(=O)(=O)c1cccc2cccnc12)c1ccc(Cl)cc1`, the composite z-score in assay [1] is 0.265; in assay [2] it was 1.06; in assay [3] it was 0.249; in assay [4] it was 0.285; in assay [5], 0.0155; in [6], -1.68. The composite z-score was -0.605 in assay [8]; 0.701 in assay [9]; 0.0298 in assay [11]; 0.633 in assay [16]; 0.0966 in [17]; -0.405 in [18]. The values for the composite z-score in [19] and in assay [20] were 0.177 and -1.33, respectively. In addition, the z-score was 2.3 in [7]; 0.19 (inactive) in assay [10]; -2.15 (inactive) in [12]; -0.0939 (inactive) in [13]; -0.754 (inactive) in assay [14]; 0.852 (inactive) in assay [15].

In the case of `O=C1c2ccccc2[C@](Cc2ccccc2I)(C(=O)NCC(F)(F)F)[C@H](c2ccc(CO)cc2)N1Cc1ccccc1Cl`, the composite z-score in assay [1] was -0.176; in [2], 1.19; in assay [3] it was 1.22; in assay [4], 0.722; in [5] it was 1.1; in assay [6], 0.138. Also, the composite z-score in [8] is 0.883; in assay [9], 0.549; in [11], 0.0919; in assay [16] it was 0.742; in [17], 0.216; in assay [18], -0.14. The values for the composite z-score in assay [19] and in [20] were 0.34 and 1.37, respectively. The z-score in assay [7] was 0.423; in assay [10] it was 0.406 (inactive); in [12] it was -0.703 (inactive); in assay [13], -1.28 (inactive); in assay [14], 0.506 (inactive); in [15] it was 0.779 (inactive).
